This is an account of results in PubChem BioAssay AID588475 (Sanford-Burnham Center for Chemical Genomics, 2011).

In all, about 350,000 compounds went through this assay and about 2,100 (0.6%) were called active.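 How the source made its calls: active means inhibition of the ligand-induced calcium signal above about 50% at the single tested concentration (limit read from the data); inactive means the rest.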 The full list was thinned out, with actives kept by preference.

A short description of the experiment: blockers of CRF-evoked CRF-R2/CRF-BP calcium response – cell-based, HEK293, calcium dye fluorescence, uHTS, primary screen (AID 588475). The note with it: CRF-induced calcium fluorescence, at 11.8 µM, hits give high values.
Regarding `O=C(O)CC(SCC(=O)Nc1ccc(Br)cc1)C(=O)O` (stereo not given), the inhibition (usually the change of the read-out against control, counted positive when it falls) was 57.3% (active).
With `C=C(C)CNC(=S)N/N=C/c1ccccc1OCC(=O)O`, the inhibition is -10.5% (inactive).
As for `CC(C)(C)NC(=O)Cn1cnc([N+](=O)[O-])n1`, the inhibition is 4.8% (inactive).
For `COC(=O)c1nc2n(n1)C(c1ccc([N+](=O)[O-])cc1)C(C(=O)Nc1ccc(Cl)cc1)=C(C)N2` (stereo not given), the inhibition is 56.3% (active).
Turning to `COc1ccc(C)cc1NC(=O)CSc1ccc(Cl)cc1`, the inhibition is 5.69% (inactive).
Turning to `CCOC(=O)CN1CCC(c2ccccc2)CC1`, the inhibition was -2.05% (inactive).
For `COc1cccc(-n2c(SCC(=O)NC3CCS(=O)(=O)C3)nc3ccccc3c2=O)c1` (stereo not given), the inhibition was 3.38% (inactive).
On to `COc1ccccc1C(=O)Nc1ccc(C)c(S(=O)(=O)N2CCCCC2)c1`, for which the inhibition was -0.27% (inactive).
In the case of `CCCN(CC(=O)Nc1ccccc1C)C(=O)c1ccc2[nH]c3c(c2c1)CC(C)CC3` (stereo not given), the inhibition is -10.4% (inactive).
Turning to `CCCCOC(=O)c1ccc(NC(c2ccc(C)cc2)P(=O)(OC)OC)cc1` (stereo not given), the inhibition was 102% (active).
The figure for `Cn1c(-c2ccc(C(=O)c3ccccc3)s2)nc2ccccc21` is 6.07% (inactive); for `CCc1nnc(NC(=O)CSc2nc(SC)ns2)s1` it is -5.79% (inactive); for `Cc1ccc(CNC(=O)CCNC(=O)Cn2ccc3ccccc3c2=O)cc1` it is 87.1% (active).
As to `Cc1c(Br)ccc(NC(=O)COc2ccccc2C(N)=O)c1C`, the inhibition was -2.05% (inactive).
Take `CCOC(=O)C1=NNC2(c3ccc(Cl)cc3)C(=O)N(c3cc(C)cc(C)c3)C(=O)C12` (stereo not given): the inhibition is 17.3% (inactive).
On to `O=C(CSc1nc(-c2ccccc2)cs1)Nc1cccc([N+](=O)[O-])c1`, for which the inhibition was 27.9% (inactive).
`Cc1ccsc1/C=N/NC(=O)Cc1cc(=O)[nH][nH]1`: the inhibition was 14.1% (inactive).
Consider `COc1ccc(C2=NOC(Cn3nc(C(=O)NCc4ccc5c(c4)OCO5)cc3-c3ccccc3)C2)cc1` (stereo not given), for which the inhibition is 1.87% (inactive).
As for `O=C(CN1C(=O)CC(c2ccccc2)=Nc2ccccc21)NC1CCCCC1`, the inhibition was 3.75% (inactive).
As for `S=c1[nH]ccn1-c1ccc(Cl)cc1`, the figure is -16.2% (inactive); as for `Cc1ccccc1N1CCN(C2CCCN(C(=O)c3cn4c(C)cccc4n3)C2)CC1` (stereo not given), 53.6% (active).
For the molecule `O=C1c2cccc3cccc(c23)C(=O)N1c1cccc(O)c1`, the inhibition was 4.66% (inactive).
On to `Cc1cccc(CS(=O)(=O)c2ncc(Cl)c(C(=O)Nc3ccc(F)cc3)n2)c1`, for which the inhibition was 52.3% (active).
For the molecule `COc1ccccc1NC(=O)CC(NCCN(C)C)C(=O)O` (stereo not given), the inhibition was 3.95% (inactive).
As for `COc1ccc(CCNC(=O)C2CCN(c3nn4c(=O)cc(C)nc4s3)CC2)cc1OC`, the inhibition is -3.66% (inactive).
The figure for `O=C(N/N=C/c1cc(Br)c(O)c([N+](=O)[O-])c1)C(O)(c1ccccc1)c1ccccc1` is 4.64% (inactive); for `COc1ccc(CC(=O)OC(C)C(=O)Nc2ccc(S(N)(=O)=O)cc2)cc1` (stereo not given) it is -1.19% (inactive).
As for `COc1ccc(CCN=C2SCC(=O)N2Cc2ccccc2)cc1OC`, the figure is 7.2% (inactive); as for `COc1cccc(NC(=S)C(C#N)=C2N(C)c3ccccc3N2C)c1`, 79.1% (active).
Take `CCCC(O)(CCC)C(=O)NN(C(=O)CCl)c1cccc(C)c1`: the inhibition is 4.46% (inactive).
On to `C=CCNC(=S)N/N=C/c1ccc(OCc2ccccc2)cc1`, for which the inhibition was 95.3% (active).
The figure for `O=C(Nc1cccc(C(=O)O)c1)/C(=C\c1ccccc1)NC(=O)c1ccc(Br)o1` is 12.3% (inactive).
`O=C(COc1ccc(Cl)cc1)NCCSc1ccccc1`: the inhibition was 9.25% (inactive).
As for `CCNC(=O)COC(=O)CCNC(=O)c1cccc(C)c1`, the figure is 3.93% (inactive).
The figure for `Cc1cc(C)nc(NC2=NCC(=O)N2c2ccc(Cl)cc2)n1` is 10.7% (inactive); for `Cc1nn(-c2ccccc2)c(Cl)c1/C=N/NC(=O)c1nn(C)cc1[N+](=O)[O-]` it is 15.5% (inactive); for `O=[N+]([O-])c1ccc(C(S(=O)(=O)Cc2ccccc2)S(=O)(=O)Cc2ccccc2)cc1` it is 5.72% (inactive).
For the molecule `O=C(Nc1ccc(S(=O)(=O)Nc2nccs2)cc1)c1cccc(S(=O)(=O)N2CCOCC2)c1`, the inhibition was -0.01% (inactive).
Consider `COC(=O)c1ccc(CN2C(=O)NC(c3ccccc3)(c3ccccc3)C2=O)o1`, for which the inhibition was 0.1% (inactive).
Regarding `COc1ccc(S(=O)(=O)N2CCOCC2)cc1NC(=O)COc1ccccc1`, the inhibition is 12.8% (inactive).
The figure for `COc1cc(OC)cc(-c2c(C#Cc3ccsc3)c3cc(-c4ccc(SC)cc4)ccc3n2C)c1` is 1.84% (inactive); for `COc1cc(NC(=O)c2ccccc2NS(=O)(=O)c2ccc(Cl)s2)cc(OC)c1` it is 90.5% (active); for `CCn1cc(/C=C2/SC(=S)NC2=O)c(C)n1` it is 13.4% (inactive).
As for `Cc1cccc(CSc2nnc(C)c(=O)n2N)c1`, the inhibition was 18.4% (inactive).
Turning to `CCc1cc(=O)oc2c(C)c(OCC(=O)N3CC[C@@]4(O)CCCC[C@H]4C3)ccc12`, the inhibition is -9.77% (inactive).
For the molecule `CCS(=O)(=O)C1=NSC2=NC(=O)/C(=C\c3ccc(OS(=O)(=O)c4ccccc4)cc3)C(=N)N21`, the inhibition was 0.32% (inactive).
For `CC(C)(C)NC(=O)CN1CCC(NC(=O)C23CC4CC(CC(C4)C2)C3)CC1`, the inhibition was -2.97% (inactive).
Regarding `O=C(Nc1c2c(nn1-c1ccccc1)CS(=O)(=O)C2)C1CCCC1`, the inhibition is 7.96% (inactive).
Regarding `C/C(CC(=O)Nc1cccc(C(F)(F)F)c1)=N\NC(=O)C(=O)NCC(C)C`, the inhibition was -3.29% (inactive).
For the molecule `COCc1cc(=O)[nH]c(SC)n1`, the inhibition is 9.17% (inactive).
As to `O=C(CCC(=O)c1ccccc1)NCc1cccc(C(F)(F)F)c1`, the inhibition is -4.39% (inactive).
As to `CCC(C)N(C(=O)CSc1ncnc2c1cnn2-c1ccccc1)C1CCS(=O)(=O)C1` (stereo not given), the inhibition was -8.13% (inactive).
As for `C/C(=N\Nc1ccccc1)c1cccs1`, the figure is -0.14% (inactive); as for `Cc1ccc(OCC(=O)Nc2ccccc2C(=O)NC2CC2)cc1C`, 0.16% (inactive); as for `CCOc1cc(/C=C(/C#N)c2ccc(Cl)cc2)cc(Cl)c1OCC(=O)O`, 57.4% (active).
The figure for `Cc1cc([N+](=O)[O-])ccc1NS(=O)(=O)c1ccccc1` is 17.8% (inactive); for `COc1ccc(C(CC(=O)Nc2ccc(C)cc2)NC(=O)C(F)(F)F)cc1` (stereo not given) it is -3.52% (inactive); for `COc1ccc2nc(N3C(=O)C(O)=C(C(=O)c4ccco4)C3c3ccco3)sc2c1` (stereo not given) it is 3.47% (inactive).
On to `CCn1nc(C)c(NC(=O)/C=C/c2ccc(OC)c(COc3ccc(Br)cc3)c2)c1C`, for which the inhibition was 30.8% (inactive).
In the case of `O=C1CC2(CCCC2)C(=O)N1CN1CCN(S(=O)(=O)c2ccc(F)cc2F)CC1`, the inhibition is 6.17% (inactive).
As to `CN(C)CCN(C(=O)CN1C(=O)c2ccccc2C1=O)c1nc2cc3c(cc2s1)OCCO3`, the inhibition was 85.2% (active).
Take `Cc1ccc(C(=O)N/C(=C\c2cn(C)c3ccccc23)C(=O)N2CCN(C)CC2)cc1`: the inhibition is 1.64% (inactive).
Regarding `O=C(CCS(=O)(=O)c1ccc(Br)cc1)NCCc1ccc(Cl)cc1`, the inhibition is -3.71% (inactive).
On to `O=C(CC1N=C2c3ccccc3N=C(SCc3ccccc3Cl)N2C1=O)NCc1ccco1` (stereo not given), for which the inhibition was 89.4% (active).
On to `Cc1ccnc(N2CCCC(C(=O)NC3CC3)C2)n1` (stereo not given), for which the inhibition was 50.4% (active).
Consider `S=C(NCc1cccs1)Nc1ccc(Cl)cc1`, for which the inhibition was 8.34% (inactive).
Take `CNC(=O)C[C@H]1C(=O)N(Cc2ccccc2)C[C@@H]1CSC`: the inhibition is -10.7% (inactive).
On to `Nc1ncnc2c1ncn2[C@@H]1O[C@H](CNS(=O)(=O)c2ccc(-c3ccno3)s2)[C@@H](O)[C@H]1O`, for which the inhibition was 3.06% (inactive).
As to `Cc1cccc(-c2nc(CS(=O)CC(=O)NC(C)CCc3ccccc3)c(C)o2)c1` (stereo not given), the inhibition was -5.77% (inactive).
Consider `CCCCn1c(N)c(N(CC(C)C)C(=O)c2cccc(S(=O)(=O)N3CCN(C(C)=O)CC3)c2)c(=O)[nH]c1=O`, for which the inhibition is 8.7% (inactive).
`CCCCCCNC(=O)O[C@]12C[C@@H](C(=O)OC)[C@@H](C(=O)OC)C[C@@]1(O)CN(S(=O)(=O)c1ccc(C)cc1)C2`: the inhibition was -0.13% (inactive).
The figure for `O=C(N/N=C/c1cccc2cccnc12)[C@H]1C[C@@H]1c1ccccc1` is -18.3% (inactive); for `COc1cc(OC)cc(C(=O)Nc2ncc3c(n2)CC(C)(C)CC3=O)c1` it is 20% (inactive); for `O=C(NNc1c2ccccc2nc2ccccc12)c1cc2ccccc2cc1O` it is 53.2% (active).
Turning to `CC(Nc1ccc([N+](=O)[O-])cc1[N+](=O)[O-])c1ccccc1` (stereo not given), the inhibition was 61.4% (active).
Regarding `COC(=O)c1ccc(COc2ccc(C#N)cc2)o1`, the inhibition is 10.2% (inactive).
In the case of `Cc1cc(=O)oc2c(C(=O)c3ccccc3)c(OCC(N)=O)ccc12`, the inhibition is 21.9% (inactive).
With `CCc1ccc(CN(C)C(C)C(=O)Nc2ccc(S(=O)(=O)N3CCCC3)cc2)cc1` (stereo not given), the inhibition was -10.1% (inactive).
In the case of `CN(C)c1ccc(C=C2C(=O)OC3(CCCC3)OC2=O)cc1`, the inhibition was 66.8% (active).
`N#C/C(=C(/O)Cc1cccc2ccccc12)c1nc2ccccc2s1`: the inhibition was 60.4% (active).
`CN(C)S(=O)(=O)c1ccc(C(=O)NCC(C)(C)N2CCOCC2)cc1`: the inhibition is 15.6% (inactive).
In the case of `CN1CCOC1c1ccc(C2OCCN2C)cc1` (stereo not given), the inhibition is 4.93% (inactive).
Consider `Cc1ccc(SC(CC(=O)c2ccc(C(C)(C)C)cc2)C(=O)O)cc1` (stereo not given), for which the inhibition was -15.1% (inactive).
As for `O=C(NC(=S)Nc1ccccc1N1CCCCC1)c1ccc(F)cc1`, the figure is -90.3% (inactive); as for `O=C(c1[nH]ncc1-c1ccc(Cl)cc1)C1CO1` (stereo not given), 98.5% (active); as for `CCN(CC(=O)Nc1cc(Cl)ccc1C)C(=O)CN1C(=O)NC2(CCCC2)C1=O`, -3.2% (inactive).
As for `Cc1ccc2nc(N3C(=O)C(O)=C(C(=O)c4ccco4)C3c3cccc(O)c3)sc2c1` (stereo not given), the inhibition is 51.9% (active).
As for `CN(C)/C(=N\OC(=O)c1ccccc1)c1nonc1N`, the inhibition is 28.8% (inactive).
Turning to `Cc1ccc(S(=O)(=O)/N=C(\CN2CCOCC2)N2CCOCC2)cc1`, the inhibition is 12.5% (inactive).
Take `O=C(NCC(=O)N(c1ccccc1)C(C(=O)NCC1CCCO1)c1ccccc1)c1cccs1` (stereo not given): the inhibition was -1.33% (inactive).
